Laboratory results taken from PubChem BioAssay (NCATS).
Records with an inconclusive call do not appear. A call without a number means that no potency is given here. Active and inactive are the calls of the source. Calls follow the shape of the dose curve; as a rule, active = well fitted inhibition curve with a large enough effect; inconclusive = small, poorly fitted or top-dose-only effect; inactive = flat fitted curve, though single readings scatter.

Test: P-glycoprotein substrates identified in KB-8-5-11 adenocarcinoma cell line, qHTS therapeutic library screen (AID 1346987); also: nearly all actives have a fitted effect of over 65% in size
Conditions: KB-8-5-11 (P-gp overexpressing) viability, CellTiter-Glo, 72 h; series mostly up to 44.5 µM
Summary of the method: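 KB-8-5-11, a colchicine-selected P-gp-overexpressing KB-3-1 subline, was grown without colchicine for the assay. Cells were seeded at 500 cells/well, dosed in concentration-response and incubated 72 h at 37 degree C, 5% CO2. Viability was read by CellTiter-Glo luminescence.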

SMILES | Potency
CC(=O)OC[C@]12[C@H](OC(C)=O)[C@H](OC(=O)c3ccccc3)[C@@H]3[C@@H](OC(C)=O)[C@]1(OC3(C)C)[C@H](C)C[C@H](OC(C)=O)[C@@H]2OC(=O)c1ccccc1 | inactive
CC#CCC(C)[C@H](O)/C=C/[C@@H]1[C@H]2C/C(=C/CCCC(=O)O)C[C@H]2C[C@H]1O (stereo partly specified) | inactive
O=c1[nH]cnc2[nH]cc(CN3CCCCC3)c12 | inactive
CCCCCCCCCCCCCCCC(=O)OC[C@H](O)[C@H]1OC(=O)C(O)=C1O | inactive
COc1ccc(CN2CCN(C(=O)CCNC(=O)c3ccc(C(C)(C)C)cc3)CC2)cc1 | inactive
O=C(OCCO)c1ccccc1O | inactive
